Measured values from the supplement of paper PMC9694430.

Tests used:
Test in all cases: thermal shift delta Tm vs DMSO control; higher = stronger stabilization (binding)
Conditions in all cases: 12.5 µM; protein concentration 2 µM
[1] = tested on: LOC_OS01G01410-cb001
How it was run: (§1)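 Purified, E. coli-expressed rice kinase domain constructs were tested by differential scanning fluorimetry in 96-well plates: 19.5 μl of 2 μM kinase in 100 mM potassium phosphate pH 7.5, 150 mM NaCl, 10% glycerol, 5 × SYPRO Orange, plus compound in DMSO. Fluorescence was read from 25°C to 95°C at 0.05°C/s. Melting temperatures came from Boltzmann fits, and the shift is the triplicate mean relative to protein with DMSO alone.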

[2] = tested on: LOC_OS01G02750-cb003
How it was run: as §1

[3] = tested on: LOC_OS01G10900-cb004
How it was run: as §1

[4] = tested on: LOC_OS01G13800-cb001
How it was run: as §1

[5] = tested on: LOC_OS01G14860-cb001
How it was run: as §1

[6] = tested on: LOC_OS01G21960-cb002
How it was run: as §1

[7] = tested on: LOC_OS01G39600-cb002
How it was run: as §1

[8] = tested on: LOC_OS01G48390-cb002
How it was run: as §1

[9] = tested on: LOC_OS01G51400-cb002
How it was run: as §1

[10] = tested on: T1, LOC_OS01G52050-cb004
T1 sequence (whole entry): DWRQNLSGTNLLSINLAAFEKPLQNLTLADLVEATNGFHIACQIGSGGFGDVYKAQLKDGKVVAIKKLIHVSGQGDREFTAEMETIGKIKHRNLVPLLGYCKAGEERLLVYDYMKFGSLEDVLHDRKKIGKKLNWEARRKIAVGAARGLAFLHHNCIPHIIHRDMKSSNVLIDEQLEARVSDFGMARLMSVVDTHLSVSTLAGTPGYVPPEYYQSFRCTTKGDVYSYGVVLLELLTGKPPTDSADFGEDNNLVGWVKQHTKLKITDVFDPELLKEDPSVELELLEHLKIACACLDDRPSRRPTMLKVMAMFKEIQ
How it was run: as §1

[11] = tested on: LOC_OS01G57100-cb003
How it was run: as §1

[12] = tested on: LOC_OS01G60330-cb001
How it was run: as §1

[13] = tested on: LOC_OS01G60700-cb002
How it was run: as §1

[14] = tested on: LOC_OS01G63280-cb003
How it was run: as §1

[15] = tested on: LOC_OS01G67340-cb003
How it was run: as §1

[16] = tested on: LOC_OS01G70970-cb002
How it was run: as §1

[17] = tested on: LOC_OS02G07810-cb001
How it was run: as §1

[18] = tested on: LOC_OS02G08530-cb003
How it was run: as §1

[19] = tested on: LOC_OS02G14120-cb001
How it was run: as §1

[20] = tested on: LOC_OS02G17970-cb001
How it was run: as §1

CN1CCN(c2cccc(Nc3nc4c(-c5ccc(S(C)(=O)=O)cc5)cccn4n3)c2)CC1
thermal shift delta Tm [1]: 2.06 °C
thermal shift delta Tm [2]: 0.63 °C
thermal shift delta Tm [3]: 1.02 °C
thermal shift delta Tm [4]: -0.37 °C
thermal shift delta Tm [5]: 0.51 °C
thermal shift delta Tm [6]: 1.39 °C
thermal shift delta Tm [7]: 2.12 °C
thermal shift delta Tm [8]: 1.12 °C
thermal shift delta Tm [9]: 0.39 °C
thermal shift delta Tm [10]: 2.68 °C
thermal shift delta Tm [11]: 0.76 °C
thermal shift delta Tm [12]: 13.8 °C
thermal shift delta Tm [13]: 0.45 °C
thermal shift delta Tm [14]: 0.49 °C
thermal shift delta Tm [15]: 1.35 °C
thermal shift delta Tm [16]: 0.37 °C
thermal shift delta Tm [17]: 0.59 °C
thermal shift delta Tm [18]: 1.34 °C
thermal shift delta Tm [19]: 6.3 °C
thermal shift delta Tm [20]: 0.48 °C

CCOc1cc(N2CCC(O)CC2)ccc1Nc1ncc2c(n1)N(C)c1ccccc1C(=O)N2C
thermal shift delta Tm [1]: 0.48 °C
thermal shift delta Tm [2]: 0.5 °C
thermal shift delta Tm [3]: 0.7 °C
thermal shift delta Tm [4]: -0.03 °C
thermal shift delta Tm [5]: 0.03 °C
thermal shift delta Tm [6]: 0.41 °C
thermal shift delta Tm [7]: -0.54 °C
thermal shift delta Tm [8]: 0.04 °C
thermal shift delta Tm [9]: 0.06 °C
thermal shift delta Tm [10]: -0.47 °C
thermal shift delta Tm [11]: 1.56 °C
thermal shift delta Tm [12]: 0.82 °C
thermal shift delta Tm [13]: 1.24 °C
thermal shift delta Tm [14]: -0.13 °C
thermal shift delta Tm [15]: -0.04 °C
thermal shift delta Tm [16]: 0.52 °C
thermal shift delta Tm [17]: 0.39 °C
thermal shift delta Tm [18]: 0.9 °C
thermal shift delta Tm [19]: -0.64 °C
thermal shift delta Tm [20]: 0.7 °C

CCCCCCCCCCCCCCCCOP(=O)([O-])OCC[N+](C)(C)C [Miltefosine]
thermal shift delta Tm [1]: -6.86 °C
thermal shift delta Tm [2]: -17.5 °C
thermal shift delta Tm [3]: -2.68 °C
thermal shift delta Tm [4]: -7.38 °C
thermal shift delta Tm [5]: -3.1 °C
thermal shift delta Tm [6]: -5.94 °C
thermal shift delta Tm [7]: -5.77 °C
thermal shift delta Tm [8]: -3.18 °C
thermal shift delta Tm [9]: -3.78 °C
thermal shift delta Tm [10]: -6.22 °C
thermal shift delta Tm [11]: -11.3 °C
thermal shift delta Tm [12]: -3.63 °C
thermal shift delta Tm [13]: -6.31 °C
thermal shift delta Tm [14]: -4.06 °C
thermal shift delta Tm [15]: -4.33 °C
thermal shift delta Tm [16]: -8.33 °C
thermal shift delta Tm [17]: -3.73 °C
thermal shift delta Tm [18]: -3.69 °C
thermal shift delta Tm [19]: -6.59 °C
thermal shift delta Tm [20]: -5.83 °C

CCn1c(=O)c(-c2cc[nH]n2)cc2c(C)nc(N)nc21
thermal shift delta Tm [1]: 0.43 °C
thermal shift delta Tm [2]: 1.06 °C
thermal shift delta Tm [3]: 0.44 °C
thermal shift delta Tm [4]: 0.27 °C
thermal shift delta Tm [5]: 0.44 °C
thermal shift delta Tm [6]: 0.65 °C
thermal shift delta Tm [7]: 0.24 °C
thermal shift delta Tm [8]: 0.13 °C
thermal shift delta Tm [9]: -0.16 °C
thermal shift delta Tm [10]: 0.21 °C
thermal shift delta Tm [11]: -0.09 °C
thermal shift delta Tm [12]: 0.91 °C
thermal shift delta Tm [13]: 0.72 °C
thermal shift delta Tm [14]: 0.14 °C
thermal shift delta Tm [15]: 0.34 °C
thermal shift delta Tm [16]: 0.36 °C
thermal shift delta Tm [17]: 0 °C
thermal shift delta Tm [18]: 0.79 °C
thermal shift delta Tm [19]: 0.62 °C
thermal shift delta Tm [20]: 0.52 °C

CS(=O)(=O)N1CCc2c(-c3cnc(N)nc3)nc(N3CCOCC3)nc21
thermal shift delta Tm [1]: 0.53 °C
thermal shift delta Tm [2]: 3.27 °C
thermal shift delta Tm [3]: -0.12 °C
thermal shift delta Tm [4]: 0.32 °C
thermal shift delta Tm [5]: 0.7 °C
thermal shift delta Tm [6]: 0.72 °C
thermal shift delta Tm [7]: -0.17 °C
thermal shift delta Tm [8]: 0.96 °C
thermal shift delta Tm [9]: 0.18 °C
thermal shift delta Tm [10]: 0.32 °C
thermal shift delta Tm [11]: 1.64 °C
thermal shift delta Tm [12]: 1.56 °C
thermal shift delta Tm [13]: 0.95 °C
thermal shift delta Tm [14]: 0.4 °C
thermal shift delta Tm [15]: 1.13 °C
thermal shift delta Tm [16]: 0.73 °C
thermal shift delta Tm [17]: 1.06 °C
thermal shift delta Tm [18]: 1.51 °C
thermal shift delta Tm [19]: 1.15 °C
thermal shift delta Tm [20]: 0.81 °C

CC(C)n1ncnc1-c1cn2c(n1)-c1ccc(O[C@@H](C)C(N)=O)cc1OCC2
thermal shift delta Tm [1]: 0.47 °C
thermal shift delta Tm [2]: 1.25 °C
thermal shift delta Tm [3]: 0.08 °C
thermal shift delta Tm [4]: 0.67 °C
thermal shift delta Tm [5]: 0.28 °C
thermal shift delta Tm [6]: 0.8 °C
thermal shift delta Tm [7]: 0.74 °C
thermal shift delta Tm [8]: 0.6 °C
thermal shift delta Tm [9]: 0.1 °C
thermal shift delta Tm [10]: 0.31 °C
thermal shift delta Tm [11]: 0.54 °C
thermal shift delta Tm [12]: 0.84 °C
thermal shift delta Tm [13]: 1.39 °C
thermal shift delta Tm [14]: 0.36 °C
thermal shift delta Tm [15]: 0.34 °C
thermal shift delta Tm [16]: 0.21 °C
thermal shift delta Tm [17]: 1.33 °C
thermal shift delta Tm [18]: 0.19 °C
thermal shift delta Tm [19]: 0.43 °C
thermal shift delta Tm [20]: 1.55 °C

O=C(NOCC1CC1)c1ccc(F)c(F)c1Nc1ccc(I)cc1Cl
thermal shift delta Tm [1]: 1.01 °C
thermal shift delta Tm [2]: 11.3 °C
thermal shift delta Tm [3]: 1.62 °C
thermal shift delta Tm [4]: 0.71 °C
thermal shift delta Tm [5]: 1.37 °C
thermal shift delta Tm [6]: 1.16 °C
thermal shift delta Tm [7]: 1.41 °C
thermal shift delta Tm [8]: 1.28 °C
thermal shift delta Tm [9]: 0.54 °C
thermal shift delta Tm [10]: 2.25 °C
thermal shift delta Tm [11]: 2.41 °C
thermal shift delta Tm [12]: 2.82 °C
thermal shift delta Tm [13]: 2.16 °C
thermal shift delta Tm [14]: 0.93 °C
thermal shift delta Tm [15]: 0.18 °C
thermal shift delta Tm [16]: 1.09 °C
thermal shift delta Tm [17]: 1.23 °C
thermal shift delta Tm [18]: 1.11 °C
thermal shift delta Tm [19]: 1.97 °C
thermal shift delta Tm [20]: 1.54 °C

CCN(CC)CCCCNc1ncc2cc(-c3cc(OC)cc(OC)c3)c(NC(=O)NC(C)(C)C)nc2n1
thermal shift delta Tm [1]: 0.27 °C
thermal shift delta Tm [2]: 1.32 °C
thermal shift delta Tm [3]: 0.9 °C
thermal shift delta Tm [4]: 0.29 °C
thermal shift delta Tm [5]: 0.28 °C
thermal shift delta Tm [6]: 0.43 °C
thermal shift delta Tm [7]: -0.12 °C
thermal shift delta Tm [8]: 1.3 °C
thermal shift delta Tm [9]: 0.23 °C
thermal shift delta Tm [10]: 0.11 °C
thermal shift delta Tm [11]: 0.87 °C
thermal shift delta Tm [12]: 0.35 °C
thermal shift delta Tm [13]: 0.92 °C
thermal shift delta Tm [14]: 0.87 °C
thermal shift delta Tm [15]: 0.05 °C
thermal shift delta Tm [16]: 0.05 °C
thermal shift delta Tm [17]: 0.72 °C
thermal shift delta Tm [18]: 0.6 °C
thermal shift delta Tm [19]: -0.08 °C
thermal shift delta Tm [20]: 0.18 °C

O=C(O)c1ccc2c(c1)nc(Nc1cccc(Cl)c1)c1ccncc12 [Silmitasertib (CX-4945)]
thermal shift delta Tm [1]: 0.84 °C
thermal shift delta Tm [2]: 2.8 °C
thermal shift delta Tm [3]: 1.54 °C
thermal shift delta Tm [4]: 0.77 °C
thermal shift delta Tm [5]: 2.7 °C
thermal shift delta Tm [6]: 2.28 °C
thermal shift delta Tm [7]: 6.15 °C
thermal shift delta Tm [8]: 0.06 °C
thermal shift delta Tm [9]: 0.3 °C
thermal shift delta Tm [10]: 2.54 °C
thermal shift delta Tm [11]: 2.46 °C
thermal shift delta Tm [12]: 4.93 °C
thermal shift delta Tm [13]: 1.42 °C
thermal shift delta Tm [14]: 1.39 °C
thermal shift delta Tm [15]: 0.58 °C
thermal shift delta Tm [16]: 0.36 °C
thermal shift delta Tm [17]: 0.97 °C
thermal shift delta Tm [18]: 1.24 °C
thermal shift delta Tm [19]: 2.72 °C
thermal shift delta Tm [20]: 1.95 °C

Cc1ccc(Nc2nccc(N(C)c3ccc4c(C)n(C)nc4c3)n2)cc1S(N)(=O)=O [Pazopanib]
thermal shift delta Tm [1]: 2.16 °C
thermal shift delta Tm [2]: 0.45 °C
thermal shift delta Tm [3]: 1.67 °C
thermal shift delta Tm [4]: -0.48 °C
thermal shift delta Tm [5]: 0.04 °C
thermal shift delta Tm [6]: 0.56 °C
thermal shift delta Tm [7]: 1.25 °C
thermal shift delta Tm [8]: 4.34 °C
thermal shift delta Tm [9]: 0.23 °C
thermal shift delta Tm [10]: 0.91 °C
thermal shift delta Tm [11]: 0.76 °C
thermal shift delta Tm [12]: 3.85 °C
thermal shift delta Tm [13]: 1.11 °C
thermal shift delta Tm [14]: 0.59 °C
thermal shift delta Tm [15]: 0.96 °C
thermal shift delta Tm [16]: 0.44 °C
thermal shift delta Tm [17]: 0.68 °C
thermal shift delta Tm [18]: 1.82 °C
thermal shift delta Tm [19]: 3.43 °C
thermal shift delta Tm [20]: 0.74 °C
